Compound activity deposited in PubChem by National Center for Advancing Translational Sciences (NCATS).
The list is not random: actives were taken first. Their share in the collection is about 8.8%.
KB-V1 cytotox = KB-V1 MDR subline cytotoxicity. KB-V1 MDR cells viability, CellTiter-Glo, 72 h. Potency, µM (doses to about 46.1 µM), actives largely listed as cytotoxic. hit rate 3.4% among 400,000. AID 1347076; note: potency is the fitted concentration of half-maximal effect; nearly all actives have a fitted effect of over 60% in size
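KB-V1 cells (P-gp-expressing MDR subline of KB-3-1) in phenol-red-free DMEM with 10% FBS were exposed to library compounds over a concentration series for 72 h at 37 degrees C. Viability read by CellTiter-Glo luminescence; concentration-effect curves fitted after normalization.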
HT1080NT lethal = kills 2HG-producing HT-1080-NT fibrosarcoma cells | HT-1080-NT fibrosarcoma viability, CellTiter-Glo ATP luminescence, 48 h | Potency, µM (highest dose often 46.1 µM), for the others: at the highest dose activity, negative = less viability, hits mostly cytotoxic | hit rate 1.6% among 360,000;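 note: NT is the 2HG producing partner of a matched IDH1 knockdown line; potency is the fitted concentration of half-maximal effect; 0% = DMSO-treated cells and -100% = media-only wells without cells; nearly all actives have a fitted effect of over 55% in size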
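Viability of the 2HG-overproducing fibrosarcoma line after 48 hours of compound exposure at 37 degrees C was determined by luminescence with CellTiter-Glo, and concentration-effect curves were then fitted and categorized.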
IL-1B inflam inh = inhibitors of inflammasome signaling (IL-1 beta secretion); THP-1 LPS/ATP IL-1B secretion, AlphaLISA, 16 h; active compounds read low; activity change, % at 57.5 µM; hit rate 4.7% among 360,000; AID 743279; in the data active = activity change below about -50%; inconclusive = mostly about -30% to -49%
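THP-1 cells pretreated 1 hr with compounds (up to 57.5 uM final), then stimulated with LPS (250 ng/mL final) plus ATP (1.25 mM final); secreted IL-1B measured by AlphaLISA after 16 hr, decreased signal indicating inhibition.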
HT1080 IDH1KD tx = HT-1080 IDH1 knockdown cell toxicity (counter line); AID 686971; HT-1080 IDH1 knockdown viability, ATP luminescence, 48 h; Potency, µM (titrated, usually from 46.1 µM), without a hit: at the highest dose activity, negative = toxicity, actives largely listed as cytotoxic; hit rate 2% among 360,000;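 note: potency is the fitted concentration of half-maximal effect; 0% = DMSO wells and -100% = cell-free medium wells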
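After a 2 h attachment period, IDH1KD HT-1080 cells took pin-transferred compound for 48 h at 37 °C; ATP-based luminescence after 10 min room-temperature reagent incubation reported viability.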
KB-3-1 tox = kills parental KB-3-1 adenocarcinoma cells. hit rate 1.4% among 400,000. KB-3-1 viability, CellTiter-Glo ATP luminescence, 72 h. Potency, µM (titrated, usually from 46.1 µM), usual class: cytotoxic; note: potency is the fitted concentration of half-maximal effect; nearly all actives have a fitted effect of over 60% in size
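Cytotoxicity in the drug-sensitive parental line KB-3-1 was scored as loss of CellTiter-Glo luminescence following 72 h incubation with compound. Values come from curve fitting of normalized concentration-response data.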
Starred values were filed as active, the others as inactive. Unless noted, calls come from the whole dose curve; as a rule, active = well fitted curve in the direction sought with a large enough effect; inconclusive = small, poorly fitted or top-dose-only effect, or another doubt; inactive = no such curve, though single readings can be large; an effect the other way counts as inactive or inconclusive. Unless noted, % is set by controls: 0 for no effect and ±100 for the full control effect.

For c1ccc(-c2sc3ccccc3c2-c2ccc(OCCN3CCOCC3)cc2)cc1 the results were KB-V1 cytotox inactive, HT1080NT lethal 0%, IL-1B inflam inh 0, HT1080 IDH1KD tx -2% and KB-3-1 tox inactive.
CN1/C(=C\C=O)C(C)(C)c2ccccc21 was read as KB-V1 cytotox inactive, HT1080NT lethal 3%, IL-1B inflam inh 57, HT1080 IDH1KD tx -10% and KB-3-1 tox inactive.
`CC(C)(C)OC(=O)NCCc1nnc(S(=O)(=O)Cc2ccc(Cl)cc2Cl)o1` gave KB-V1 cytotox inactive, HT1080NT lethal 18µM*, IL-1B inflam inh -118*, HT1080 IDH1KD tx 16µM* and KB-3-1 tox inactive.
`CCOC(=O)C1=C(COC(=O)Cc2ccccc2[N+](=O)[O-])NC(=O)NC1C` (configuration not stated) gave KB-V1 cytotox inactive, HT1080NT lethal 0%, IL-1B inflam inh -21, HT1080 IDH1KD tx -1% and KB-3-1 tox inactive.
Screening CC(=O)c1ccccc1C(=O)N1CCCC(CCC(=O)N2CCN(c3ccccn3)CC2)C1 (configuration not stated) returned KB-V1 cytotox inactive, HT1080NT lethal -2%, IL-1B inflam inh inactive, HT1080 IDH1KD tx -3% and KB-3-1 tox inactive.
O=C(COc1ccccc1F)Nc1c(C(=O)Nc2cccc(F)c2)oc2ccccc12 was read as KB-V1 cytotox inactive and KB-3-1 tox inactive.
For COc1cccc(CNC(C)(C)CO)c1OCc1ccc(Cl)cc1 the results were KB-V1 cytotox inactive, HT1080NT lethal -12%, IL-1B inflam inh -57*, HT1080 IDH1KD tx -7% and KB-3-1 tox inactive.
For CCOC(=O)C1=CN(Cc2cccc(F)c2)S(=O)(=O)NC1c1ccc(F)c(Cl)c1 (configuration not stated) the results were KB-V1 cytotox inconclusive, HT1080NT lethal 26µM*, IL-1B inflam inh 0, HT1080 IDH1KD tx inconclusive and KB-3-1 tox inactive.
Screening Cc1cc(OCC(=O)NCC(c2cccs2)N2CCOCC2)ccc1C(C)C (configuration not stated) returned KB-V1 cytotox inactive, HT1080NT lethal -19%, IL-1B inflam inh -57*, HT1080 IDH1KD tx -13% and KB-3-1 tox inactive.
`O=C(O)c1cccc(Nc2ncnc3scc(-c4ccccc4)c23)c1` gave KB-V1 cytotox inactive and KB-3-1 tox inactive.
O=C(CNC(=S)N(Cc1ccccc1F)C1CCCCC1)NCC1CCCO1 (configuration not stated) was read as KB-V1 cytotox inconclusive, HT1080NT lethal -3%, IL-1B inflam inh -68*, HT1080 IDH1KD tx 1% and KB-3-1 tox inactive.
`CCc1cccc(CC)c1NC(=O)COC(=O)C1(c2ccc(Cl)cc2)CCCC1` gave KB-V1 cytotox 4.6µM*, HT1080NT lethal -6%, IL-1B inflam inh 30, HT1080 IDH1KD tx -20% and KB-3-1 tox inactive.
O=C(CCC1CCCN(C(=O)c2ccccc2Cl)C1)N1CCN(c2ccccn2)CC1 (configuration not stated) was read as KB-V1 cytotox 15µM*, HT1080NT lethal -9%, IL-1B inflam inh 0, HT1080 IDH1KD tx -18% and KB-3-1 tox inconclusive.
Cc1cccc2sc(NNC(=O)c3cc(-c4cccs4)nc4ccccc34)nc12 was read as KB-V1 cytotox inconclusive, HT1080NT lethal inconclusive, IL-1B inflam inh 137, HT1080 IDH1KD tx 21µM* and KB-3-1 tox inconclusive.
CC(=O)N1CCC2(CC1)CC(=O)c1cc(OCC(=O)NCc3ccco3)ccc1O2 was read as KB-V1 cytotox inactive, HT1080NT lethal 5%, IL-1B inflam inh 1, HT1080 IDH1KD tx 22% and KB-3-1 tox inactive.
For Nc1cc(S(=O)(=O)N2CCCCC2)ccc1N1CCCCC1 the results were KB-V1 cytotox 18µM*, HT1080NT lethal 4%, IL-1B inflam inh -7, HT1080 IDH1KD tx -1% and KB-3-1 tox inconclusive.
Screening COc1ccc(/C=C/C(=O)C(C(N)=O)=C2SCCS2)cc1 returned KB-V1 cytotox inconclusive, HT1080NT lethal -11%, IL-1B inflam inh inconclusive, HT1080 IDH1KD tx -25% and KB-3-1 tox inconclusive.
For O=S(=O)(c1ccc2c(c1)C(=NO)c1cc(S(=O)(=O)N3CCCCC3)ccc1-2)N1CCCCC1 the results were KB-V1 cytotox 5.2µM*, HT1080NT lethal 0.37µM*, IL-1B inflam inh -85*, HT1080 IDH1KD tx 0.58µM* and KB-3-1 tox 1.2µM*.
Screening O=C(Nc1ccc(Br)cc1)c1cc(-c2ccncc2)nc2ccccc12 returned KB-V1 cytotox inactive, HT1080NT lethal 6.5µM*, IL-1B inflam inh 13, HT1080 IDH1KD tx 8.2µM* and KB-3-1 tox inconclusive.
Screening OC[C@@H]1CN(Cc2ccc3c(c2)OCO3)C[C@H](n2cnc3c(NCc4ccncc4)ncnc32)O1 returned KB-V1 cytotox inactive, HT1080NT lethal 8%, IL-1B inflam inh -1, HT1080 IDH1KD tx 7% and KB-3-1 tox inactive.
Screening Cc1cc(NC(=O)c2cc(-c3cccs3)nc3ccccc23)no1 returned KB-V1 cytotox inconclusive, HT1080NT lethal inconclusive, IL-1B inflam inh 9, HT1080 IDH1KD tx inconclusive and KB-3-1 tox 21µM*.
For O=C1/C(=C/c2cccnc2)SC(=S)N1C1CCS(=O)(=O)C1 (configuration not stated) the results were KB-V1 cytotox inconclusive, HT1080NT lethal -24%, IL-1B inflam inh -93*, HT1080 IDH1KD tx 18µM* and KB-3-1 tox inconclusive.
`Cc1ccc2cc(CN(CC(C)C)C(=O)C3CCCO3)c(=O)[nH]c2c1` (configuration not stated) gave KB-V1 cytotox inconclusive, HT1080NT lethal 13%, IL-1B inflam inh 36, HT1080 IDH1KD tx 1% and KB-3-1 tox inactive.
`O=C(C=C=Nc1ccccc1)C(=O)N=C=Cc1ccccc1` gave KB-V1 cytotox inactive, HT1080NT lethal 6.5µM*, IL-1B inflam inh -101*, HT1080 IDH1KD tx 3.7µM* and KB-3-1 tox inactive.
For Cc1ccc(C)c(Sc2ccc(S(=O)(=O)Nc3ccc(C(=O)O)cc3)cc2)c1 the results were KB-V1 cytotox inactive, HT1080NT lethal 7%, IL-1B inflam inh 41, HT1080 IDH1KD tx 1% and KB-3-1 tox inactive.
For O=C1C(Cc2ccc(F)cc2)SC(=Nc2ccccc2)N1c1ccccc1 (configuration not stated) the results were KB-V1 cytotox inconclusive, HT1080NT lethal -6%, IL-1B inflam inh 0, HT1080 IDH1KD tx -5% and KB-3-1 tox inactive.
Screening Cc1ccc(NC(=S)Nc2cccnc2)c(S(=O)(=O)N2CCCCC2)c1 returned KB-V1 cytotox inactive, HT1080NT lethal inconclusive, IL-1B inflam inh -4, HT1080 IDH1KD tx inconclusive and KB-3-1 tox inconclusive.
`COC(=O)C1=C(C)N(Cc2ccccc2)C(=NCc2cccc(C(F)(F)F)c2)N[C@H]1c1cccc(C(F)(F)F)c1` gave KB-V1 cytotox inconclusive, HT1080NT lethal inconclusive, IL-1B inflam inh -101*, HT1080 IDH1KD tx inconclusive and KB-3-1 tox inconclusive.
Screening CC[n+]1c(C=C2C=C(C)OC(C)=C2)sc2ccccc21 returned KB-V1 cytotox inconclusive, HT1080NT lethal inconclusive, IL-1B inflam inh -95*, HT1080 IDH1KD tx inconclusive and KB-3-1 tox inconclusive.
